Results reported in PubChem BioAssay (NCI).
Compounds without any hit were thinned out: in the full panel of roughly 79,000, 15% have a hit. Cut-off read from the data, not from the text of the source: active = growth inhibition above about 70%; inactive = the rest.

Experiments:
[1] = NCI Yeast Anticancer Drug Screen. Data for the rad50 strain (AID 155);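 note: 0% = growth of vehicle-only cultures of the same strain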; settings: S. cerevisiae rad50 strain growth inhibition; at 50.0 µM; hits give high values
Method in brief: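 A DNA repair-deficient yeast mutant serves as the test organism; compound-induced growth inhibition is calculated against vehicle-treated cells.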

[2] = NCI Yeast Anticancer Drug Screen. Data for the mec2-1 strain (AID 157); settings: S. cerevisiae mec2-1 strain, at 50.0 µM, hits give high values
Method in brief: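 Readout is yeast growth inhibition, normalised to vehicle-treated controls, in the mec2-1 strain exposed to compound.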

[3] = NCI Yeast Anticancer Drug Screen. Data for the sgs1 mgt1 strain (AID 161);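 note: 0% = growth of cultures given vehicle only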; settings: S. cerevisiae sgs1 mgt1 strain, at 50.0 µM, hits give high values
Method in brief: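 Percent growth inhibition was derived by comparing compound-exposed mutant yeast with vehicle-exposed cultures. The strain carries alterations in DNA damage repair.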

[4] = NCI Yeast Anticancer Drug Screen. Data for the cln2 rad14 strain (AID 165);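 note: 0% = growth equal to vehicle treated cultures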; settings: S. cerevisiae cln2 rad14 strain, at 50.0 µM, hits give high values
Method in brief: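 Relative to vehicle controls, growth inhibition of compound-treated cln2 rad14 yeast was recorded.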

[5] = NCI Yeast Anticancer Drug Screen. Data for the bub3 strain (AID 167); settings: S. cerevisiae bub3 mutant strain, at 50.0 µM, hits give high values
Method in brief: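 Inhibition values come from growth of compound-treated mutant yeast normalised to vehicle-treated controls.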

[6] = NCI Yeast Anticancer Drug Screen. Data for the mlh1 rad18 strain (AID 175); settings: S. cerevisiae mlh1 rad18 strain growth inhibition; at 50.0 µM; hits give high values
Method in brief: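 Test agents were incubated with a yeast strain of defined genotype (DNA damage repair defect). Inhibition of growth was derived by comparison with vehicle-exposed cultures.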

Measured: growth inhibition

NNC(=O)CNc1cccc(Br)c1
inactive: [1] -16.1% | [2] -24.6% | [3] -6.1% | [4] 16.9% | [5] -32.4% | [6] -11.4%

OC1(c2ccc(-c3ccc(-c4ccc(C5(O)C(c6ccccc6)=C(c6ccccc6)C(c6ccccc6)=C5c5ccccc5)cc4)cc3)cc2)C(c2ccccc2)=C(c2ccccc2)C(c2ccccc2)=C1c1ccccc1
inactive: [1] 1.05% | [2] 4.4% | [3] 6.8% | [4] -3.9% | [5] -1.8% | [6] 2%

CN(C)C12CCCCCC1S(=O)(=O)C2 (stereo unspecified)
inactive: [1] -0.05% | [2] -20.1% | [3] 0.85% | [4] -17.6% | [5] -22.4% | [6] 3.45%

CC1CCCC(C)N1 (stereo unspecified)
inactive: [1] 2.5% | [2] -9.05% | [3] -1.75% | [4] -1.95% | [5] 1.5% | [6] 10.8%

CCOc1c(C)cc(C(C)c2cc3c(cc2OC)OCO3)cc1C (stereo unspecified)
inactive: [1] 19.2% | [2] 26% | [3] 23.5% | [4] 17.4% | [5] 51.4% | [6] 25.1%

COC(=O)C(=O)CC(=O)CCn1ncc(Cl)c(Cl)c1=O
inactive: [1] -14.3% | [2] -25.4% | [3] -1.3% | [4] 6.45% | [5] -13.6% | [6] -17.7%

C[n+]1cc(-c2ccccc2)cc(-c2ccccc2)c1
inactive: [1] 0.85% | [2] -3.35% | [3] -1.55% | [4] -29.8% | [5] -3.45% | [6] 6.85%

c1ccc(-c2ccc3c(c2)NCCN3)cc1
inactive: [1] -3% | [2] 9.35% | [3] -13.6% | [4] -4.35% | [5] 7.25% | [6] 21.4%

FC(F)(F)c1ccc(C=NC23CC4CC(CC(C4)C2)C3)cc1
inactive: [1] -8.85% | [2] -9% | [3] -16.2% | [4] -27.1% | [5] -18.9% | [6] -30.9%

CNC(=O)OCc1c(COC(=O)NC)c(C)n(-c2ccc(F)cc2)c1C
inactive: [1] 30.1% | [2] 14.8% | [3] 4.55% | [4] 0.5% | [5] 50.3% | [6] -12.2%

c1ccc(CCC2OCC(c3ccccc3)O2)cc1 (stereo unspecified)
inactive: [1] -21.9% | [2] 18.6% | [3] -3.2% | [4] -35.9% | [5] 58.8% | [6] -2.05%

COc1cc2c(cc1OC)C(c1cc(OC)c(OC)c(OC)c1)C1(O)C(=O)OCC1(O)C2 (stereo unspecified)
inactive: [1] 20.1% | [2] -8.25% | [3] 13.1% | [4] 21.8% | [5] 19.4% | [6] 20.2%

Cc1ccc(S(=O)(=O)Nc2ccc([N+](=O)[O-])cc2[N+](=O)[O-])cc1
inactive: [1] 17.5% | [2] 15.3% | [3] -1.65% | [4] 9.85% | [5] 1.15% | [6] 17.8%

OC(CBr)c1cc(-c2ccccc2)nc2c(Cl)cc(Cl)cc12 (stereo unspecified)
inactive: [1] 31.9% | [2] -8.45% | [3] 33.6% | [4] -16.7% | [5] 11.8% | [6] 50.8%

CCN(CC)c1ccc2c(c1)C(O)c1ccccc1-2 (stereo unspecified)
inactive: [1] -3.75% | [2] -20.4% | [3] -5.7% | [4] -12.4% | [5] 14.4% | [6] 17.6%

CCC1COC(Nc2cccc3c2CCCC3)=N1 (stereo unspecified)
inactive: [1] -0.05% | [2] -6.7% | [3] -8.75% | [4] -30.4% | [5] 17.7% | [6] 4.55%

NC(=S)N/N=C1/CC(=O)N(c2ccccc2)C1c1ccccc1 (stereo unspecified)
inactive: [1] 32.6% | [2] 13.2% | [3] 37% | [4] -2.8% | [5] 32.4% | [6] 38.9%

Cc1ccc(C(=O)c2ccc(O)cc2)cc1
inactive: [1] -25.4% | [2] -7.65% | [3] -6.5% | [4] -21.8% | [5] -7.6% | [6] -14.2%

O=c1nc(NC2CC2)ccn1C1OC(CO)C(O)C1O (stereo unspecified)
inactive: [1] -3.75% | [2] -4.25% | [3] -1% | [4] -0.25% | [5] 4.35% | [6] -20.9%

Nc1ncnc2c1ncn2C1C=CC(COS(N)(=O)=O)C1 (stereo unspecified)
inactive: [1] 13.2% | [2] 21.9% | [3] 0.7% | [4] 10.8% | [5] 13.9% | [6] 29.4%

O=C(O)CSc1ccn(Cc2ccccc2)c1
inactive: [1] -8.15% | [2] -18.5% | [3] -43.1% | [4] -22.8% | [5] -56.8% | [6] -22.6%

C=CCOC(=O)c1cccc(C)c1
inactive: [1] 9.7% | [2] 0.3% | [3] -1% | [4] -41.4% | [5] 9.9% | [6] 7.7%

COc1ccc2cc(C(C)C(O)c3cc(F)c(F)c(F)c3F)ccc2c1 (stereo unspecified)
inactive: [1] -21.1% | [2] -30.3% | [3] -10.7% | [4] 0.15% | [5] -1.25% | [6] -20.5%

COc1ccc(CSC(=S)Nc2ccc(N=Nc3ccccc3)cc2)cc1
inactive: [1] 33.7% | [2] 11.6% | [3] 24.6% | [4] 25.4% | [5] -7.3% | [6] 1.55%

CCCOC1NC(=O)Oc2ccccc21 (stereo unspecified)
inactive: [1] -14.8% | [2] -6.1% | [3] -0.9% | [4] -30.4% | [5] -1.55% | [6] 13.8%

CS(=O)(=O)CC(O)c1ccccc1 (stereo unspecified)
inactive: [1] 4.8% | [2] -3.2% | [3] 2.95% | [4] -12.7% | [5] 6.65% | [6] -21.4%

CC(C)Sc1nc(NC(=O)N(C)N=O)cc(=O)[nH]1
inactive: [1] -3.4% | [2] -3.45% | [3] 19.6% | [4] 27.5% | [5] -9.95% | [6] -32.1%

O=C(OCc1ccccc1)C1CCCN1C(=O)C(CSC(c1ccccc1)(c1ccccc1)c1ccccc1)NC(c1ccccc1)(c1ccccc1)c1ccccc1 (stereo unspecified)
inactive: [1] -5.5% | [2] -1.35% | [3] -0.8% | [4] -11.3% | [5] -7.55% | [6] 24.6%

COc1ccc2c(c1)[n+](=O)c(C(=O)C/C(=N/OCCCc1ccccc1)C(=O)NC13CC4CC(CC(C4)C1)C3)c(C)n2[O-]
inactive: [1] -1.3% | [2] -3.2% | [3] -19.4% | [4] 17.1% | [5] 3.85% | [6] -4.6%

CCc1ccc(NC(=O)c2cc(OC)c(OC)c(OC)c2)cc1
inactive: [1] 1.1% | [2] 29.4% | [3] 2.6% | [4] -12.3% | [5] 17.5% | [6] 29.2%

N#CCc1nc2ccccc2[nH]1
inactive: [1] 7.95% | [2] -6.95% | [3] -9.35% | [4] 3.1% | [5] 6.25% | [6] 3.3%

CCCNC(=O)Cn1c(C)cc2ccccc21
inactive: [1] 6.55% | [2] 6.25% | [3] 26.2% | [4] 22.7% | [5] 15.4% | [6] -82.5%

CCCCCCC(O)C/C=C\CCCCCCCC(=O)O (stereo unspecified)
inactive: [1] -14% | [2] -3.7% | [3] -30.9% | [4] 62.9% | [5] -9.2% | [6] -15.9%

Cc1ccc(Nc2nc(C)c(C(=O)CC(=O)C(=O)Nc3c(C)cccc3C(C)(C)C)s2)cc1
inactive: [1] 14.2% | [2] -17.6% | [3] -0.4% | [4] -19.2% | [5] -1.05% | [6] 2.85%

O=C(O)[C@H](CSSC[C@@H](C(=O)O)N1C(=O)c2ccccc2C1=O)N1C(=O)c2ccccc2C1=O
inactive: [1] 20.3% | [2] -6.4% | [3] -4.85% | [4] 31.4% | [5] 2.8% | [6] -4.4%

CC1(C)N=C(C2CCCN2C(=O)OCc2ccccc2)OC1=O (stereo unspecified)
inactive: [1] -43% | [2] -20.7% | [3] -38.1% | [4] -1.75% | [5] 12.3% | [6] -28.6%

O=C(O)c1cnccn1
inactive: [1] 18.8% | [2] 4.3% | [3] 16.9% | [4] 12.6% | [5] 1.2% | [6] 17.9%

CC(O)CNc1ncnc2ccccc12 (stereo unspecified)
inactive: [1] -13.5% | [2] -12.2% | [3] -3.15% | [4] -5.1% | [5] 9.15% | [6] 4.05%

O=C(CCCCCCCC(=O)OC(CCC1CCCO1)CCC1CCCO1)OC(CCC1CCCO1)CCC1CCCO1 (stereo unspecified)
inactive: [1] 6.1% | [2] -18.6% | [3] -4.5% | [4] -9.75% | [5] -6.5% | [6] 7.05%

CCc1c(COC(=O)NC)c(COC(=O)NC)cc2c1[nH]c1ccccc12
inactive: [1] -16.6% | [2] -1.95% | [3] -2.95% | [4] -16.4% | [5] -41% | [6] -14.6%

CCOC(=O)c1ccc(C#N)cc1
inactive: [1] -8% | [2] -57.3% | [3] -11.2% | [4] -7.6% | [5] -15.7% | [6] 5.45%
